Test [1] in a line: qHTS of pediatric cancer cell lines to identify multiple opportunities for drug repurposing: Confirmatory screen for NB-EBc1 cells (AID 1347115).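 Further: cells exposed to compound for 48 h before the viability read; nearly all actives have a fitted effect of over 45% in size.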 Further: potency means the concentration at half of the fitted maximal effect. The procedure, abridged:
(§1)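 Cells (500-1,000/well) in growth media were settled 5 h at 37 degrees C, then given compounds for 48 h. Viability was read as CellTiter-Glo luminescence. Primary runs used MIPE at 11 points (0.78 nM-46 µM) and NPC at 8 points (0.59 nM-46 µM); follow-ups used 11 points.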
On the technique in general: Quantitative high-throughput screening tests each substance at several concentrations.

A short description of test [2]: qHTS of pediatric cancer cell lines to identify multiple opportunities for drug repurposing: Confirmatory screen for BT-37 cells (AID 1347117). Further: nearly all actives have a fitted effect of over 55% in size. Further: potency means the concentration at half of the fitted maximal effect. The procedure, abridged: as §1
The nature of test [3]: qHTS of pediatric cancer cell lines to identify multiple opportunities for drug repurposing: Confirmatory screen for MG 63 (6-TG R) cells (AID 1347119). Further: nearly all actives have a fitted effect of over 55% in size. Further: potency means the concentration at half of the fitted maximal effect. An outline of the steps:
as §1

The nature of test [4]: qHTS of pediatric cancer cell lines to identify multiple opportunities for drug repurposing: Confirmatory screen for Rh18 cells (AID 1347125). Further: nearly all actives have a fitted effect of over 55% in size. Further: potency means the concentration at half of the fitted maximal effect. The procedure, abridged: as §1
Test [5] can be described thus: qHTS of pediatric cancer cell lines to identify multiple opportunities for drug repurposing: Confirmatory screen for Rh30 cells (AID 1347126). Further: nearly all actives have a fitted effect of over 55% in size. Further: potency means the concentration at half of the fitted maximal effect. An outline of the steps:
as §1

Test [6] can be described thus: qHTS of pediatric cancer cell lines to identify multiple opportunities for drug repurposing: Confirmatory screen for Saos-2 cells (AID 1347127). Further: nearly all actives have a fitted effect of over 60% in size. Further: potency means the concentration at half of the fitted maximal effect. The procedure, abridged:
as §1

Test [7] can be described thus: qHTS of pediatric cancer cell lines to identify multiple opportunities for drug repurposing: Confirmatory screen for OHS-50 cells (AID 1347128). Further: potency means the concentration at half of the fitted maximal effect. The procedure, abridged:
as §1

A short description of test [8]: qHTS of pediatric cancer cell lines to identify multiple opportunities for drug repurposing: Confirmatory screen for SK-N-SH cells (AID 1347129).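 Further: cells exposed to compound for 48 h before viability read; nearly all actives have a fitted effect of over 60% in size.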 Further: potency means the concentration at half of the fitted maximal effect. The procedure, abridged:
as §1

For test [9], the system named is Zika virus NS2B-NS3 protease. Nature of the test: Primary screen GU AMC qHTS for Zika virus inhibitors (AID 1347154). Further: nearly all actives have a fitted effect of over 70% in size. Further: potency means the concentration at half of the fitted maximal effect. The procedure, abridged:
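Unlinked Zika NS2B hydrophilic domain/NS3 protease domain noncovalent complex (25 nM final) in 10 mM Tris-HCl pH 8.0, 0.01% Tween 20, with AMC peptide substrate. Fluorescence (ex 340, em 450 nm) change over 15 min, room temperature; percent inhibition fitted to 4-parameter Hill equation.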

Test [10] is described as follows: qHTS of pediatric cancer cell lines to identify multiple opportunities for drug repurposing: Confirmatory screen for TC32 cells (AID 1347118).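 Further: cells exposed to compound for 48 h before the read; nearly all actives have a fitted effect of over 65% in size.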 Further: potency means the concentration at half of the fitted maximal effect. An outline of the steps:
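TC32 cells, 500-1,000/well in growth medium, compound-treated 48 h at 37 °C; viability from CellTiter-Glo luminescence. Primary screen: MIPE 11-point (0.78 nM–46 µM final), NPC 8-point (0.59 nM–46 µM final); confirmatory at 11-point dilutions.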

Test [11] is described as follows: qHTS of pediatric cancer cell lines to identify multiple opportunities for drug repurposing: Confirmatory screen for control Hh wild type fibroblast cells (AID 1347121). Further: nearly all actives have a fitted effect of over 70% in size. Further: potency means the concentration at half of the fitted maximal effect. The procedure, abridged:
as §1

Test [12] can be described thus: qHTS of pediatric cancer cell lines to identify multiple opportunities for drug repurposing: Confirmatory screen for U-2 OS cells (AID 1347122). Further: nearly all actives have a fitted effect of over 65% in size. Further: potency means the concentration at half of the fitted maximal effect. An outline of the steps: as §1
Test [13] can be described thus: qHTS of pediatric cancer cell lines to identify multiple opportunities for drug repurposing: Confirmatory screen for Rh41 cells (AID 1347123).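 Further: 48 h compound exposure; nearly all actives have a fitted effect of over 60% in size.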 Further: potency means the concentration at half of the fitted maximal effect. The procedure, abridged:
as §1

The nature of test [14]: qHTS of pediatric cancer cell lines to identify multiple opportunities for drug repurposing: Confirmatory screen for SJ-GBM2 cells (AID 1347116). Further: nearly all actives have a fitted effect of over 60% in size. Further: potency means the concentration at half of the fitted maximal effect. An outline of the steps: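 Viability measured as metabolically active cells via CellTiter-Glo luminescence following 48 hours of compound exposure, 11-point dilutions in confirmatory testing. 500-1,000 cells/well plated 5 hours before dosing; controls were DMSO and 2.3 µM bortezomib.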

Test [15] addresses Furin (Homo sapiens) (UniProt P09958). Nature of the test: Furin counterscreen qHTS for Zika virus inhibitors (AID 1347149). Further: potency means the concentration at half of the fitted maximal effect; nearly all actives have a fitted effect of over 70% in size. The procedure, abridged:
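Counterscreen measures cleavage of 2 microM BOC-RVRR-AMC, below its ~15 microM Km, by 5 nM full-length human furin at pH 7.0 after a 15-min compound preincubation. Inhibition derives from the 15-min fluorescence increase at 37C.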
On the technique in general: Counterscreens check selectivity or assay interference.

For test [16], the system named is Zika virus NS2B-NS3 protease (linked construct). Nature of the test: Confirmatory screen NINDS AMC qHTS for Zika virus inhibitors (AID 1347152). Further: potency means the concentration at half of the fitted maximal effect; nearly all actives have a fitted effect of over 70% in size. The procedure, abridged:
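In this dose-response qHTS, AMC release from 10 microM Bz-Nle-KRR-AMC by 1 nM linked protease is measured over 15 minutes (about 20% conversion) at pH 8.0. Percent inhibition is fitted to a 4-parameter Hill curve.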

Test [17] deals with Zika virus NS2B-NS3 protease (unlinked complex). Description: Confirmatory screen GU AMC qHTS for Zika virus inhibitors (AID 1347153). The procedure, abridged:
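Unlinked NS2B-NS3 complex (25 nM) in 10 mM Tris-HCl pH 8.0, 0.01% Tween 20 preincubated 15 min with compound, then 10 microM Bz-Nle-KRR-AMC (Km 18.3 µM). Fluorescence change over 15 min, normalized, Hill-fitted.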

The nature of test [18]: qHTS of pediatric cancer cell lines to identify multiple opportunities for drug repurposing: Confirmatory screen for RD cells (AID 1347124).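 Further: cells exposed to compound for 48 h before viability readout; nearly all actives have a fitted effect of over 65% in size.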 The procedure, abridged:
as §1

Inconclusive results are not listed. Activity calls are given as the source filed them. The call rests on the fitted dose curve; in most records, active means well fitted curve in the direction sought with a large enough effect; inconclusive means small, poorly fitted or top-dose-only effect, or another doubt; inactive means no such curve, though single readings can be large; an effect the other way counts as inactive or inconclusive.

Furin (Homo sapiens), sequence (P09958 whole entry, looked up): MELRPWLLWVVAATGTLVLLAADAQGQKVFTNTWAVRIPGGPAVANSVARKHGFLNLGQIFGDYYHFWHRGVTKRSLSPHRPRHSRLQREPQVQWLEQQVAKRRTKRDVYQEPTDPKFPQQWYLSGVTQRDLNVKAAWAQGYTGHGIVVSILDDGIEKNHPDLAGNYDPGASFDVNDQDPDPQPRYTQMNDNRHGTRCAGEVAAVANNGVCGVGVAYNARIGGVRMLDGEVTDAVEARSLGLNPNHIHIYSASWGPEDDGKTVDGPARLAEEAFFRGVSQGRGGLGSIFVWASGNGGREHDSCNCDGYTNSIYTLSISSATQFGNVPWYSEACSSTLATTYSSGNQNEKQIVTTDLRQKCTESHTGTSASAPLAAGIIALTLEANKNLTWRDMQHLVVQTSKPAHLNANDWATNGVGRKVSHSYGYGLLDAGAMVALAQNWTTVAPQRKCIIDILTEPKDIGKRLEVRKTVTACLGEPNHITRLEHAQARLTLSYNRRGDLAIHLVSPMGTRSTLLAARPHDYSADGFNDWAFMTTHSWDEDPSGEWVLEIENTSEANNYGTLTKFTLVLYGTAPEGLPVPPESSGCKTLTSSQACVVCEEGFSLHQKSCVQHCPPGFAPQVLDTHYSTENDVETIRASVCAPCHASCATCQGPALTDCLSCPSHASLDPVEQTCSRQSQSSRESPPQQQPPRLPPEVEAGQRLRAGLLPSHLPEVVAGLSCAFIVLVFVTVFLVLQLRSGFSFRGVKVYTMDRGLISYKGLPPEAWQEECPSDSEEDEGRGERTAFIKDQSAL

`C[C@@H](Oc1cc(-c2cnn(C3CCNCC3)c2)cnc1N)c1c(Cl)ccc(F)c1Cl`: the Potency in test [1] is 16500 nM (active); in [2], 20800 nM (active); in test [3], 13100 nM (active); in test [4], 18500 nM (active); in [5], 7370 nM (active); in test [6], 13100 nM (active). For the same compound, the results for the Potency in test [7] and in [8] were 14700 nM (active) and 7430 nM (active), respectively. In addition, the Potency entry in test [9] was “inactive”.

Turning to `CC1(C)O[C@@H]2C[C@@H]3[C@H]4C[C@@H](F)C5=CC(=O)C=C[C@]5(C)[C@@]4(F)[C@@H](O)C[C@]3(C)[C@]2(C(=O)CO)O1`, the Potency in test [1] was 11700 nM (active); in test [2] it was 82.7 nM (active); in test [10] it was 369 nM (active); in test [3], 2610 nM (active); in [12], 1310 nM (active); in test [13] it was 585 nM (active). Further, the Potency in test [6] was 117 nM (active); in test [7], 82.7 nM (active). Also, the Potency entry in [11], in [4], in test [5] and in test [9] was “inactive” in each case.

As to `COC(=O)c1ccc2c(C(=Nc3ccc(N(C)C(=O)CN4CCN(C)CC4)cc3)c3ccccc3)c(O)[nH]c2c1`, the Potency entry in [1], in test [14], in test [11] and in test [9] was “inactive” throughout. Moreover, the Potency in [3] is 3290 nM (active); in test [12], 13100 nM (active); in test [13] it was 8270 nM (active); in test [4], 26100 nM (active); in test [5], 16500 nM (active); in test [7] it was 14700 nM (active).

Turning to `O=C(Nc1cc(C(F)(F)F)cc(C(F)(F)F)c1)c1cc(Cl)ccc1O`, the Potency in [1] was 2930 nM (active); in [2] it was 1850 nM (active); in test [3] it was 928 nM (active); in [11], 2330 nM (active); in test [4], 3690 nM (active); in test [6], 1650 nM (active). The Potency in [7] was 928 nM (active); in test [8] it was 3720 nM (active); in test [15], 55500 nM (active); in [16] it was 49400 nM (active); in [17], 49400 nM (active). For the same compound, the Potency entry in test [9] was “inactive”.

As for `Cc1c(C)n(Cc2ccc(-c3ccccc3C(=O)O)cc2)c2ccc(C(=O)N[C@@H](C)c3ccc([N+](=O)[O-])cc3)cc12`, the Potency entry in test [1], in [2], in [10], in test [3], in test [11] and in [12] was “inactive” each time. The Potency entry in [18], in test [4], in test [5], in test [6], in test [7] and in test [8] was “inactive” each time. In addition, the Potency was 9270 nM (active) in test [13], 21500 nM (active) in test [17] and 19200 nM (active) in test [9].

Turning to `Cc1c(NC(=O)OC[C@@H]2COCCN2)cn2ncnc(Nc3ccc4c(cnn4Cc4cccc(F)c4)c3)c12`, the Potency result in test [1], in [3], in test [11], in test [6] and in test [9] was “inactive” in each case. In addition, the Potency was 18500 nM (active) in test [2], 26100 nM (active) in test [10], 20800 nM (active) in [12] and 16500 nM (active) in [13].

In the case of `CC=CC1=C(C(=O)O)N2C(=O)[C@H](NC(=O)[C@H](N)c3ccc(O)cc3)[C@@H]2SC1`, the Potency result in test [1], in test [2], in [3], in [11], in [12] and in [13] was “inactive” in each case. Also, the Potency entry in [18], in [4], in [5], in [7], in test [8] and in [9] was “inactive” throughout.

With `CC[C@@]1(O)C(=O)OCc2c1cc1n(c2=O)Cc2cc3cc(O)ccc3nc2-1`, the Potency in test [1] is 16.5 nM (active); in [2], 20.8 nM (active); in test [10] it was 13.1 nM (active); in [3], 65.7 nM (active); in test [4], 657 nM (active); in [5] it was 585 nM (active). In addition, the Potency in test [6] is 46.5 nM (active); in test [7], 92.8 nM (active); in test [8], 1870 nM (active).

For `COc1ccc(C=Cc2cc(OC)c(OC)c(OC)c2)cc1O`, the Potency is 14.7 nM (active) in [1]; 14.7 nM (active) in [2]; 13.1 nM (active) in test [10]; 10.4 nM (active) in test [3]; 26.1 nM (active) in test [12]; 10.4 nM (active) in [13]. In test [6], the Potency was 10.4 nM (active). In addition, the Potency result in test [11], in test [4] and in test [5] was “inactive” each time.

With `CC(C)(C)c1cc(NC(=O)Nc2ccc(-c3cn4c(n3)sc3cc(OCCN5CCOCC5)ccc34)cc2)no1`, the Potency was 16500 nM (active) in test [14]; 18500 nM (active) in test [2]; 3290 nM (active) in [10]; 20800 nM (active) in test [12]; 13100 nM (active) in test [13]; 16500 nM (active) in test [7]. The Potency in test [8] was 20900 nM (active). In addition, the Potency entry in test [9] was “inactive”.

Turning to `C=CCn1c(=O)c2cnc(Nc3ccc(N4CCN(C)CC4)cc3)nc2n1-c1cccc(C(C)(C)O)n1`, the Potency in [14] was 737 nM (active); in test [3], 1310 nM (active); in [12], 1650 nM (active); in test [13], 1170 nM (active); in test [6] it was 1310 nM (active); in test [7], 1040 nM (active). Further, in test [8], the Potency is 3320 nM (active). The Potency result in test [11] is “inactive”.

For the compound `O=C(Cc1ccc(-c2ccc(OCCN3CCOCC3)cc2)cn1)NCc1ccccc1`, the Potency is 147 nM (active) in test [2]; 117 nM (active) in [10]; 82.7 nM (active) in test [3]; 369 nM (active) in test [12]; 92.8 nM (active) in [13]. The Potency result in [4], in [5] and in test [9] was “inactive” in each case.

Regarding `COc1cccc(-c2ccc(NC(=O)C3=C(C(=O)O)CCC3)c(F)c2)c1`, the Potency was 1170 nM (active) in test [14], 14700 nM (active) in test [12] and 7370 nM (active) in test [5]. The Potency entry in [11], in test [4], in [7], in test [8] and in [9] was “inactive” in each case.

`Cc1cc(Nc2ncnc3ccc(-c4ccc(CNCCS(C)(=O)=O)o4)cc23)ccc1Oc1ccn2ncnc2c1`: the Potency in [14] was 65.7 nM (active); in test [2], 16500 nM (active); in [10], 18500 nM (active); in test [13] it was 2330 nM (active); in test [8], 20900 nM (active). The Potency result in test [3] and in test [11] was “inactive” each time.

Values taken from PubChem BioAssay (NCATS).
